TEAD-YAP inh = TEAD-YAP interaction inhibition. HEK-TIYL cells, TEAD-Gal4/YAP UAS-luciferase luminescence. 1.4% of 640,000 active. AID 1259422. inhibition, % at 9.12 µM; in the data active = inhibition above about 32%
FBW7 act = human FBW7 E3 ligase activation, primary screen; Q969H0; AlphaScreen FBW7–phospho-cyclin E peptide binding, activator screen; normalized activity (activation), % at 26.1 µM; 0.13% of 650,000 active; AID 1259310; in the data active = normalized activity above about 1.9%;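 note: purified mutant Fbw7 with reduced substrate affinity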
MITF primary = human MITF inhibition, primary screen; 0.91% of 650,000 active; AlphaScreen MITF homodimerization, bead proximity signal; AID 1259374; inhibition, % at 2.6 µM; in the data active = inhibition above about 50%
Target sequence (O75030 whole entry, looked up): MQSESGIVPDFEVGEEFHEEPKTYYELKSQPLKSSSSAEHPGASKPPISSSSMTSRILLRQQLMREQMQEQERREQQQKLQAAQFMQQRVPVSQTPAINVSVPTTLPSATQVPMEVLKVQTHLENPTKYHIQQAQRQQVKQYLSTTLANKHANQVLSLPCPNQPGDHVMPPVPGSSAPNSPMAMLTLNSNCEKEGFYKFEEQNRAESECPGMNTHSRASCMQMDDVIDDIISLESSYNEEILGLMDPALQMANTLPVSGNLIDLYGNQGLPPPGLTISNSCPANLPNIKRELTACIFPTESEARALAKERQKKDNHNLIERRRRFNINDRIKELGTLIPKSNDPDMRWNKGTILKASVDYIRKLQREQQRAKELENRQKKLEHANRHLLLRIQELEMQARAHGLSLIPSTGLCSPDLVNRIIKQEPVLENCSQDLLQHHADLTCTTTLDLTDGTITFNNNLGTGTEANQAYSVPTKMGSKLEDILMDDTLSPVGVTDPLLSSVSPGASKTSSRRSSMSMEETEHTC
GPR151 activ = activators of human GPR151 | Q8TDV0 | PathHunter beta-arrestin GPR151 cells, luminescence | activation, % at 11.2 µM | 1% of 650,000 active | AID 1508602; in the data active = activation above about 4.9%
MITF inh conf = confirmation of human MITF inhibitors | 16% of 4,700 active | AlphaScreen MITF homodimerization, biotin/His-MITF beads | inhibition, % at 2.6 µM | AID 1259372 | shares compounds with MITF primary;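 active = inhibition above a cutoff derived from the DMSO control wells, cut at about 28% in these data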;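 note: inhibitors lower the bead chemiluminescence by keeping MITF from dimerizing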
AS interf DR = AlphaScreen optical interference, dose response counter-screen; 6% of 480 active; AlphaScreen optical interference counterscreen, cell-free; IC50, µM; shares compounds with MITF primary; call rule not given here
AlphaScreen intf2 = AlphaScreen optical interference, counter-screen. shares compounds with MITF primary. LysRS AlphaScreen counterscreen, signal interference, triplicate. inhibition, % at 2.6 µM. 7.6% of 4,700 active;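 active = inhibition above a cutoff derived from the DMSO control wells, cut at about 30% in these data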
Numbers stand for hits; n = inactive; x = no result given. This is a sample that favours compounds with a hit; in the whole collection about 3.5% have one here.

SMILES	TEAD-YAP inh	FBW7 act	MITF primary	GPR151 activ	MITF inh conf	AlphaScreen intf2	others
Cc1ccccc1-n1c(=S)sc2c(=O)n(-c3ccccc3)c(SCC(=O)c3ccccc3)nc21	n	n	n	n	x	x
c1ccc(-c2ccc(OCCCN3CCNCC3)cc2)cc1	n	n	n	n	x	x
COc1ccc(N2CC(C(=O)NCCc3ccccc3)CC2=O)cc1 (stereo not given)	n	n	n	n	x	x
CCOC(=O)c1c(-c2ccc(F)cc2)csc1NC(=O)CN1CCOCC1	n	n	n	n	x	x
CCCN(CCO)Cc1ccccc1C(F)(F)F	n	n	51	n	n	n
O=C(C1CCN(Cc2ccccc2)CC1)N1CCN(Cc2ccccc2)CC1	n	n	55	n	n	n
CC(C)CNC(=O)c1ccc2c(c1)CC(c1nc3ncc(-c4ccnc(N)n4)cc3[nH]1)CO2 (stereo not given)	n	n	n	n	x	x
C1=CC2CC1CC2CN1CCN(Cc2ccncc2)CC1 (stereo not given)	n	n	79	n	n	n
O=C(c1ccccc1F)N1CCN(C2CCN(Cc3ccccc3)CC2)CC1	n	n	61	n	n	n
CC(C)CC(c1nnnn1C1CCCC1)N1CCN(C)CC1 (stereo not given)	n	n	n	n	x	x
CCOC(=O)C1CCCCN1Cc1ccc(Br)cc1 (stereo not given)	n	n	55	n	n	n
COc1ccc(CN2CCCC(C(=O)N3CCCC3)C2)c(OC)c1 (stereo not given)	n	n	54	n	n	n
Cc1nc2cc(-c3cccc(F)c3)nn2c(C)c1CCC(=O)Nc1cccnc1	n	n	n	n	x	x
O=C(NCc1cccnc1)C(=O)NCc1cccnc1	n	n	72	n	n	n
O=C(Cn1c(-c2ccccc2)noc1=O)Nc1ccc(N2CCCCCC2)cc1	n	n	54	n	n	n
COc1ccc(CCN(C)CCC(=O)Nc2ccc(F)cc2)cc1OC	n	n	n	n	x	x
CCCCn1c2ccccc2c2nc3cc(OC)c(OC)cc3nc21	n	n	n	n	x	x
CCOC(=O)c1cc(C)sc1NC(=O)c1cccc2ccccc12	n	n	n	n	x	x
CCOc1cc(CN2CCN(Cc3ccc(CC)cc3)CC2)ccc1OC	n	n	59.3	n	n	n
O=C(CC(NCc1cccnc1)C(=O)O)NCc1ccccc1 (stereo not given)	n	n	n	n	x	x
CN1CCc2c1nc1ccccc1c2NC(=O)Cc1ccccc1	n	n	n	n	x	x
CCOC(=O)C1CCN(C(=O)c2cc(S(=O)(=O)N3CCCC3)cn2C)CC1	n	n	n	n	x	x
COc1cc(CN2CCC(N3CCN(C)CC3)CC2)cc(OC)c1OC	n	n	87	n	n	n
c1ccc(OCCN2CCOCC2)cc1	n	n	54	n	n	n
O=C(NCc1cccc(Cl)c1)c1ccc(N2CC3CC(C2)c2cccc(=O)n2C3)c([N+](=O)[O-])c1 (stereo not given)	n	n	n	n	x	x
SMILES	TEAD-YAP inh	FBW7 act	MITF primary	GPR151 activ	MITF inh conf	AlphaScreen intf2	others
Cc1c(-c2ccccc2)c(=O)oc2ccc(O)cc12	n	n	80	n	n	n
COc1cccc(CN2CCC(C(=O)N3CCN(c4ccccc4F)CC3)CC2)c1OC	n	n	52	n	n	n
CCC(C)c1ccccc1OCCCCN1CCNCC1 (stereo not given)	n	n	70	n	n	n
CCC1CCCCN1C(=O)COC(=O)/C(C#N)=C/c1ccc2c(c1)OCO2 (stereo not given)	n	n	n	n	x	x
CC1CCN(Cc2cc(O)c(CN3CCC(C)CC3)cc2O)CC1	n	n	n	n	x	x
CC(=O)C(/C=N/NC(=O)c1ccccn1)=C(\C)O	n	n	58.8	n	33.3	56.8
O=C(O)CC(NS(=O)(=O)c1cccc2nsnc12)c1ccc(Cl)cc1 (stereo not given)	n	n	n	n	x	x
CCCOc1ccccc1C1C(C(=O)OCCOC)=C(C)NC2=C1C(=O)CCC2 (stereo not given)	n	n	n	n	x	x
O=S(=O)(Cc1ccccc1)N1CCN(Cc2ccccc2Cl)CC1	n	n	92	n	n	n
O=C(Cc1cc(-c2ccccc2)on1)NCc1cccnc1	n	n	n	n	x	x
O=C1/C(=C/c2ccccc2Cl)N=C2CCCCCN12	n	n	n	n	x	x
COc1ccc2cc(CN(Cc3ccccc3)Cc3nnnn3C(C)(C)C)c(=O)[nH]c2c1	n	n	n	n	x	x
O=C(Nc1cccc(Cl)c1)c1ccc(F)c(S(=O)(=O)NCCc2ccccc2)c1	n	n	n	n	x	x
Oc1ccc(Cc2ccccc2)cc1CNc1ccc2oc(Cc3ccc(Cl)cc3)nc2c1	n	n	n	n	x	x
Cc1cc(C(C)(C)C)ccc1OCCn1ccnc1	n	n	69.8	n	n	n
c1ccn2cc(CN3CCCCC3)nc2c1	n	n	82	n	n	n
CC(=O)Nc1ccc(S(=O)(=O)Nc2ccc(S(=O)(=O)N3CCc4ccccc43)cc2)cc1	n	n	n	n	x	x
COc1ccc(/C=N/N=C2\NC(=O)C(CC(=O)Nc3ccc(C)cc3)S2)cc1 (stereo not given)	n	n	73	n	n	n
O=C(O)CN1CC2([N+](=O)[O-])C=CCC([N+](=O)[O-])(C1)C2 (stereo not given)	n	n	55.0	n	n	n
COc1ccc(Cl)cc1C(=O)NNC(=O)COc1ccc2c(C)cc(=O)oc2c1	n	n	64	n	n	n
COc1cc2nc(CN(C)Cc3nccs3)nc(N)c2cc1OC	n	n	73	n	48	100
O=C(Cn1c(=O)c(C(F)(F)F)nc2ccccc21)NCCCc1ccccc1	n	n	n	n	x	x
O=C(CNCCN1CCCCC1)Nc1ccccc1N1CCCCC1	n	n	85.3	n	n	n
O=c1c2sc(=S)n(Cc3ccco3)c2nc(SCc2ccc(F)cc2Cl)n1-c1ccccc1	n	n	51	n	n	n
Cc1csc(CN(C)C(=O)CC2C(=O)NCCN2CCc2ccccc2)n1 (stereo not given)	n	n	n	n	x	x
COc1cc(/C=N\NC(=O)CN2CCN(C)CC2)cc(OC)c1	n	n	56	n	n	n
COc1ccc(-c2cc3ccccc3n2CC(O)CNCc2ccco2)cc1 (stereo not given)	n	n	71	n	n	n

Source: PubChem (The Scripps Research Institute Molecular Screening Center)
